# A selection: hits, their analogues and other compounds. The true share with any hit is near 11%.
# Pf growth 96h – P. falciparum growth inhibition at 96 hours; P. falciparum luciferase reporter growth, 96 h; Potency, µM (doses to about 28.7 µM), for the others: at the highest dose activity change, negative = inhibition, actives largely listed as inhibitors; hit rate 6.9% among 320,000
#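 Erythrocytes infected with luciferase-expressing P. falciparum were dispensed at 2% hematocrit and 0.05% parasitemia (final), then incubated with compounds 96 hours at 37 C in 5% CO2. Luminescence after detection reagent addition reported growth.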
# AmpC inh no detg – inhibitors of E. coli AmpC beta-lactamase without detergent. P00811. AmpC nitrocefin hydrolysis, absorbance 480 nm, 0.0001% Triton. Potency, µM (top dose mostly 57.1 µM), for inactives: top-dose activity change, negative = inhibition, usual class: inhibitors. hit rate 0.52% among 330,000. AID 485341;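 further: plate controls were no compound for no effect and no enzyme for full effect; nearly all actives have a fitted effect of over 20% in size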
# Target sequence (P00811 whole entry, looked up): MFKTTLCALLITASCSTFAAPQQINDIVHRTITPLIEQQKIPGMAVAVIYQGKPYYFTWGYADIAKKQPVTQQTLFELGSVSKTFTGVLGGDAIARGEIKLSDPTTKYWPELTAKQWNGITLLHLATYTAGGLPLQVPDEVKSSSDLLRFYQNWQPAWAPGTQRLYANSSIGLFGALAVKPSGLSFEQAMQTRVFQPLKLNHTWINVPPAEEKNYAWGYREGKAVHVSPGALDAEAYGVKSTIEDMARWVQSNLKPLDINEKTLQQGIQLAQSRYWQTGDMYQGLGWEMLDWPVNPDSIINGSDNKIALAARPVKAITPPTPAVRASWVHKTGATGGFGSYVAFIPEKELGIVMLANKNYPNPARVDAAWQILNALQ
#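 20 mM phosphate pH 7.0 + 0.01% (detergent screen) or 0.0001% Triton X-100; 5.3 nM AmpC reagent; cpd preinc 15 min RT; nitrocefin (800 uM stock) to start; A480 q20 s × 4 min; Activity was normalised to no-enzyme and no-compound control wells.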
# AMA1-RON2 inh – AMA1-RON2 (P. falciparum) interaction inhibition; AlphaScreen AMA1-biotinylated RON2 peptide binding; Potency, µM (highest dose often 58.2 µM), for the others: at the highest dose activity change, negative = inhibition, most hits filed as inhibitors; hit rate 0.2% among 360,000;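 further: 0% = vehicle wells and -100% = peptide control; nearly all actives have a fitted effect of over 45% in size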
#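 AMA1 (3D7) with his tag at 25 nM final met compounds first, then biotinylated RON2 peptide at 25 nM; detection used donor plus acceptor beads, 10 µg/mL apiece, read by AlphaScreen after 30 min at room temperature.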
# Pf growth 48h – inhibits P. falciparum growth in the first generation, 48 h; P. falciparum luciferase growth in erythrocytes, 48 h; Potency, µM (series often up to 28.7 µM), without a hit: top-dose activity change, negative = inhibition, actives largely listed as inhibitors; hit rate 5.9% among 310,000
#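 Cell-based growth assay: transgenic P. falciparum expressing firefly luciferase, cultured in red cells within RPMI 1640 containing 0.5% w/v Albumax, 24 mM bicarbonate and gentamycin. A drop in luciferase activity indicates inhibition.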
# AmpC inh detg – AmpC beta-lactamase inhibition with detergent present; P00811; AID 485294; Potency, µM (highest dose often 114 µM), inactives show top-dose activity change, negative = inhibition, hits mostly inhibitors; AmpC hydrolysis of nitrocefin, absorbance 480 nm, 0.01% Triton; hit rate 0.041% among 370,000;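 further: 0% = no-compound wells and -100% = no-enzyme wells; nearly all actives have a fitted effect of over 25% in size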
#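 AmpC (5.3 nM in the dispensed reagent) in 20 mM phosphate pH 7.0 with 0.01% (detergent screen) or 0.0001% Triton X-100 was preincubated with compounds for 15 min at room temperature. Nitrocefin was then added from an 800 uM solution, and hydrolysis was followed at 480 nm.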
# HCV inhibitor – blocks hepatitis C virus; hit rate 3.4% among 340,000; Huh7.5.1 HCVcc-Cre infection, luciferase reporter, 44 h; Potency, µM (highest dose often 41.8 µM), without a hit: top-dose activity change, negative = inhibition, hits mostly inhibitors; AID 651820
#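 Reporter virus HCVcc-Cre (~0.5 moi) infects cells exposed to compound; seeding density 1,000 cells/well with 4 h settling beforehand. Luminescence, 15 sec read, taken 44 h post-infection following a 15 min RT substrate incubation.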
# * hit, by the source's call; u = inconclusive; x = not tested or not shown; [ ] = dose if it differs, or a comment. The call rests on the fitted dose curve; in most records, active means well fitted curve in the direction sought with a large enough effect; inconclusive means small, poorly fitted or top-dose-only effect, or another doubt; inactive means no such curve, though single readings can be large; an effect the other way counts as inactive or inconclusive. Unless noted, on the % scale 0 is the no-effect control and ±100 the full control effect; potency means the concentration at half of the fitted maximal effect.
SMILES,Pf growth 96h,AmpC inh no detg,AMA1-RON2 inh,Pf growth 48h,AmpC inh detg,HCV inhibitor
COCCNc1nnc(SC(C)C(=O)Nc2ccc(-c3nc4ccc(C)cc4s3)cc2)s1 (centres undefined),u,86.1%,6.8%[11.6 µM],5.4%,0.1%,6.31µM*
Cc1ccc(C)c(CN2C(=O)c3ccccc3S(=O)c3ccc(C(=O)NCc4ccccc4)cc32)c1 (centres undefined),x,x,x,x,20.3%,x
CCOc1cc(C2C(C#N)=C(N)OC(C)=C2C(C)=O)c(Br)c(Br)c1OC(C)C (centres undefined),8.28µM*,8.6%,-19.1%,3.29µM*,-9.1%,-11.9%
COc1ccc(Cl)cc1NC(=O)CN(C)CC(=O)Nc1ccccc1C(F)(F)F,u,99.6%,42.9%,-8.7%,u,-18.5%
COc1ccc(NC(=S)N(Cc2ccc(N(C)C)cc2)Cc2ccco2)cc1,0.657µM*,-26.5%,u,3.2%,-11.2%,4.9%
CC(C)c1ccc(C(=O)Nc2cc(-c3ccccc3F)nn2-c2ccccc2)cc1,x,x,x,x,0.7%,x
Cc1noc2ncnc(Sc3c(Cl)cccc3Cl)c12,2.33µM*,-15.2%,-1.6%,x,2.7%,u
Cc1ccc(-c2nnn(CC(=O)N(Cc3ccccc3F)C(C(=O)NC3CCCC3)c3ccncc3)n2)o1 (centres undefined),u,72.1%,-9.7%,9.28µM*,0.2%,u
O=C(Nc1nnc(Cc2ccccc2)s1)Nc1ccccc1F,14.7µM*,-13.1%,0.7%,-39.4%,6.3%,-7.5%
CCCc1cc(=O)oc2c3c(cc(OCC(=O)NCC4CCC(C(=O)O)CC4)c12)OC(C)(C)CC3 (centres undefined),1.31µM*,-17.1%,22.6%,u,u,-22.7%
Cn1c(SCC(=O)NCc2ccco2)nnc1-c1ccc(S(=O)(=O)N2CCOCC2)cc1,11.7µM*,-7.8%,-0.5%,-10.2%,u,18.1%
O=c1c2ccccc2nc(SCc2cccc(F)c2)n1-c1cccc(S(=O)(=O)N2CCCC2)c1,6.57µM*,-24.8%,-2.0%,u,u,u
COc1cccc(CNC(=O)C2CCN(C(=O)c3sccc3-n3cccc3)CC2)c1,x,x,x,x,-2.7%,x
Cc1cc(C)c2nc(N3CCCC(C(=O)NCc4cccc(Cl)c4)C3)sc2c1 (centres undefined),x,x,x,x,-7.1%,x
CCN=C1SC(CC(=O)Nc2ccc(C(F)(F)F)cc2)C(=O)N1CC (centres undefined),54.5%,24.9%,-0.4%,2.62µM*,1.3%,-6.0%
COc1ccc(Br)cc1CNC(=O)CCCn1c(=O)c2cccn2c2cccnc21,x,x,x,x,10.3%,x
COc1cccc(CN2CCN(C(=O)c3ccco3)CC2)c1,0.828µM*,2.9%,-23.4%,42.9%,1.0%,27.1%
O=C(NCCN1CCOCC1)c1cc(-c2ccccc2Cl)nc2ccccc12,9.28µM*,30.6%,-1.8%,-10.3%,4.5%,29.4%
CCOC(=O)c1ccc(NC(=O)CN(Cc2ccc(C)cc2)S(=O)(=O)c2ccc(C)cc2)cc1,x,x,x,x,12.1%,x
CN(C)c1ccc(C(=O)Nc2cccc(S(=O)(=O)N3CCCC3)c2)cc1,u,28.2µM*,1.3%,-12.8%,-15.3%,u
Cc1ccc(NC2CCCN(C(=O)CCc3scnc3C)C2)cc1C (centres undefined),-28.1%,66.6%,-22.6%,-27.8%,-1.1%,8.4%
NS(=O)(=O)c1ccc(NC(=O)c2ccc(S(=O)(=O)N3CCc4ccccc43)cc2)cc1,u,17.8µM*,-11.6%,-30.6%,-6.0%,u
Cc1ccc(C)c(NC(=O)CCC(=O)OC(C(=O)c2ccccc2)c2ccccc2)c1 (centres undefined),u,-8.6%,-6.9%,3.0%,4.1%,21.5%
COc1cccc(N2CCN(CC(=O)c3c[nH]c4ccc(OC)cc34)CC2C)c1 (centres undefined),u,22.5%,-9.2%,11.7µM*,-1.9%,7.4%
COC(=O)c1ccc(C(C(=O)NC2CCCCC2)N(Cc2ccc(F)cc2)C(=O)Cc2cccs2)cc1 (centres undefined),u,-15.9%,-3.7%,11.7µM*,-18.8%,-2.2%
SMILES,Pf growth 96h,AmpC inh no detg,AMA1-RON2 inh,Pf growth 48h,AmpC inh detg,HCV inhibitor
CC1CCN(CC(=O)N2c3ccccc3CCc3ccccc32)CC1,24.7%,1.5%,-4.2%,14.7µM*,1.2%,-3.7%
CC/C(=N/NS(=O)(=O)c1ccc(Cl)cc1)c1ccc(O)cc1,28.7%,-28.8%,28.2%,14.4%,u,22.0%
O=C(CCC1CCCC1)N1CCc2c([nH]c3ccccc23)C1c1ccc(Cl)cc1 (centres undefined),x,x,x,x,-0.3%,x
CC1C(=O)C(=O)C=CN1C (centres undefined),-5.3%,x,x,u,x,x
COc1cc(OC)cc(-c2cc3nc(C)c(CCC(=O)NC(C)CCc4ccco4)c(C)n3n2)c1 (centres undefined),10.3%,183.0%,7.9%,9.28µM*,-10.2%,u
COc1ccc([N+](=O)[O-])cc1NC(=O)CSc1nc(C)cc(C)n1,u,-55.6%,-6.1%,3.8%,-8.9%,u
O=C(NC(=S)Nc1nc(-c2ccccc2)cs1)c1cccnc1,11.7µM*,-58.4%,29.5%,-23.0%,u,6.2%
CN1C(=O)C2(NC(=O)c3ccccc3N2C)c2ccccc21 (centres undefined),50.0%,-9.5%,11.4%,0.0%,-12.4%,-8.8%
CCOc1ccc(CNC(=O)Cn2nc(C)c3sc4ccccc4c3c2=O)cc1,x,x,x,x,2.6%,x
CCCCCCC(=O)Nc1ccc2nc3c(=O)n(C)c(=O)n(C)c3nc2c1C,x,x,x,x,0.6%,x
CCN(CC)CCN1C(=O)C(=O)/C(=C(/O)c2cccc(OC)c2)C1c1ccccn1 (centres undefined),11.7µM*,8.3%,25.2%,u,1.2%,5.3%
COc1ccccc1C(=O)NCC(=O)N/N=C/c1cc(Br)ccc1OC(=O)/C=C\c1ccco1,u,-40.4%,0.0%,38.0%,6.9%,u
Cc1ccc(NC(=S)N2CCN(S(C)(=O)=O)CC2)cc1,10.4µM*,-7.0%,7.8%,38.8%,u,23.0%

# Screening results: PubChem, National Center for Advancing Translational Sciences (NCATS)
